# Where “and” joins values, the source holds several entries; their conditions need not be identical. Equal entries are not always repeated. About 2,000 (36%) of roughly 5,500 compounds were called active. Not shown: some 18% with an inconclusive outcome. Some of the results follow. Values without a mark were called inactive. Cut-off read from the data, not from the text of the source: active = normalized growth mostly below about 0.91 (no sharp cut-off); inconclusive = no clear call, values can overlap the other calls; inactive = mostly above about 0.92.
# Experiment: chemical genetic growth profiling, strain panel (AID 1159580);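 note: tested at 20 µM; growth read once vehicle control cultures reached saturation at 30 °C; 1 = growth at the plate median or of vehicle wells; lower values mean less growth of the strain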
# Details: S. cerevisiae deletion strains, growth OD
smiles,measurement,setting,value
Cc1cccc(N(C)C(=S)Oc2ccc3ccccc3c2)c1,normalized growth,"locus YAL013W, strain DEP1, hits give low values",0.968
same,normalized growth,"locus YAL021C, strain ccr4, hits give low values",0.952
same,normalized growth,"locus YAL026C, strain drs2, hits give low values",0.995
same,normalized growth,"locus YAL030W, strain snc1, hits give low values",0.996
same,normalized growth,"locus YBL061C, strain skt5, hits give low values",0.994
same,normalized growth,"locus YBR009C, strain hhf1, hits give low values",1.02
same,normalized growth,"locus YBR021W, strain FUR4, hits give low values",0.964
same,normalized growth,"locus YBR023C, strain chs3, hits give low values",0.981
same,normalized growth,"locus YBR171W, strain sec66, hits give low values",0.985
same,normalized growth,"locus YBR229C, strain ROT2, hits give low values",0.943
same,normalized growth,"locus YBR231C, strain swc5, hits give low values",0.973
same,normalized growth,"locus YBR279W, strain paf1, hits give low values",1.01
same,normalized growth,"locus YCL011C, strain gbp2, hits give low values",1
same,normalized growth,"locus YCL016C, strain dcc1, hits give low values",0.986
same,normalized growth,"locus YCL029C, strain bik1, hits give low values",0.967
same,normalized growth,"locus YCL069W, strain vba3, hits give low values",0.989
same,normalized growth,"locus YCR088W, strain abp1, hits give low values",0.995
same,normalized growth,"locus YDL005C, strain med2, hits give low values",0.998
same,normalized growth,"locus YDL035C, strain GPR1, hits give low values",0.979
same,normalized growth,"locus YDL040C, strain nat1, hits give low values",1.01
same,normalized growth,"locus YDL074C, strain BRE1, hits give low values",0.948
same,normalized growth,"locus YDL101C, strain DUN1, hits give low values",0.979
same,normalized growth,"locus YDL134C, strain PPH21, hits give low values",0.992
same,normalized growth,"locus YDL185W, strain tfp1, hits give low values",0.915
same,normalized growth,"locus YDL192W, strain arf1, hits give low values",0.976
same,normalized growth,"locus YDR001C, strain nth1, hits give low values",0.99
same,normalized growth,"locus YDR069C, strain doa4, hits give low values",0.985
same,normalized growth,"locus YDR101C, strain arx1, hits give low values",0.978
same,normalized growth,"locus YDR137W, strain rgp1, hits give low values",1.33 [resistant] (active)
same,normalized growth,"locus YDR150W, strain NUM1, hits give low values",0.971
same,normalized growth,"locus YDR159W, strain sac3, hits give low values",0.935
same,normalized growth,"locus YDR162C, strain NBP2, hits give low values",1.01
same,normalized growth,"locus YDR195W, strain ref2",0.967
same,normalized growth,"locus YDR297W, strain sur2, hits give low values",0.984
same,normalized growth,"locus YDR318W, strain mcm21, hits give low values",0.982
same,normalized growth,"locus YDR334W, strain swr1, hits give low values",1.04
same,normalized growth,"locus YDR335W, strain msn5, hits give low values",1.01
same,normalized growth,"locus YDR388W, hits give low values",0.99
same,normalized growth,"locus YDR392W, strain spt3, hits give low values",0.894
same,normalized growth,"locus YDR502C, strain sam2, hits give low values",0.983
same,normalized growth,"locus YEL003W, strain gim4, hits give low values",1
same,normalized growth,"locus YEL037C, strain rad23, hits give low values",0.99
same,normalized growth,"locus YEL061C, strain CIN8 (second series), hits give low values",0.989
same,normalized growth,"locus YEL061C, strain CIN8, hits give low values",0.987
same,normalized growth,"locus YER015W, strain faa2, hits give low values",0.991
same,normalized growth,"locus YER016W, strain bim1, hits give low values",0.993
same,normalized growth,"locus YER110C, hits give low values",0.983
same,normalized growth,"locus YER111C, strain swi4, hits give low values",1.01
same,normalized growth,"locus YER155C, strain BEM2 (second series), hits give low values",1.02
same,normalized growth,"locus YER155C, strain BEM2, hits give low values",0.979
same,normalized growth,"locus YER167W, strain BCK2, hits give low values",0.976
same,normalized growth,"locus YFR010W, strain ubp6, hits give low values",1.01
same,normalized growth,"locus YGL078C, strain dbp3, hits give low values",0.98
same,normalized growth,"locus YGL086W, strain mad1, hits give low values",0.962
same,normalized growth,"locus YGL167C, strain pmr1, hits give low values",0.984
same,normalized growth,"locus YGL173C, strain kem1, hits give low values",0.985
same,normalized growth,"locus YGL227W, strain vid30, hits give low values",1.02
same,normalized growth,"locus YGL240W, strain doc1, hits give low values",0.951
same,normalized growth,"locus YGL248W, strain PDE1, hits give low values",0.974
same,normalized growth,"locus YGL253W, strain hxk2, hits give low values",0.986
same,normalized growth,"locus YGR078C, strain PAC10, hits give low values",0.979
same,normalized growth,"locus YGR135W, strain pre9, hits give low values",0.997
same,normalized growth,"locus YGR252W, strain gcn5, hits give low values",1.02
same,normalized growth,"locus YHR013C, strain ard1, hits give low values",1
same,normalized growth,"locus YHR027C, strain rpn1, hits give low values",0.989
same,normalized growth,"locus YHR030C, strain SLT2, hits give low values",0.986 and 0.935
same,normalized growth,"locus YHR079C, strain IRE1 (second series), hits give low values",0.984
same,normalized growth,"locus YHR079C, strain IRE1, hits give low values",0.941
same,normalized growth,"locus YHR094C, strain hxt1, hits give low values",0.981
same,normalized growth,"locus YHR129C, strain ARP1, hits give low values",0.969
same,normalized growth,"locus YHR142W, strain chs7, hits give low values",1
same,normalized growth,"locus YHR200W, strain rpn10, hits give low values",0.961
same,normalized growth,"locus YIL066C, strain RNR3, hits give low values",0.958
same,normalized growth,"locus YIL073C, strain SPO22, hits give low values",0.964
same,normalized growth,"locus YIL125W, strain kgd1, hits give low values",0.981
same,normalized growth,"locus YIR030C, strain dcg1, hits give low values",0.966
same,normalized growth,"locus YJL092W, strain hpr5, hits give low values",0.99
same,normalized growth,"locus YJL095W, strain BCK1 (second series), hits give low values",0.993
same,normalized growth,"locus YJL095W, strain BCK1, hits give low values",0.993 and 0.928
same,normalized growth,"locus YJL115W, strain asf1, hits give low values",1
same,normalized growth,"locus YJL129C, strain trk1, hits give low values",0.922
same,normalized growth,"locus YJL134W, strain LCB3, hits give low values",0.989
same,normalized growth,"locus YJL154C, strain vps35, hits give low values",0.998
same,normalized growth,"locus YJL164C, strain tpk1, hits give low values",0.997
same,normalized growth,"locus YJL166W, strain qcr8, hits give low values",0.99
same,normalized growth,"locus YJL168C, strain set2, hits give low values",0.984
same,normalized growth,"locus YJL187C, strain SWE1 (second series), hits give low values",0.974
same,normalized growth,"locus YJR043C, strain POL32, hits give low values",0.997
same,normalized growth,"locus YJR066W, strain TOR1, hits give low values",0.878
